Laboratory results taken from PubChem BioAssay AID743262 (National Center for Advancing Translational Sciences (NCATS), 2014).
Hit rate of the full screen: of about 1,300 compounds, about 25 (2%) were called active. Inconclusive results (about 9%) are left out. This is one part of a sample in which actives are shown more often than they occur. A number with no mark means an inactive call. Calls follow the shape of the dose curve; as a rule, active = well fitted activation curve with a large enough effect; inconclusive = small, poorly fitted or top-dose-only effect; inactive = flat fitted curve, though single readings scatter.

Biological target: Glucagon-like peptide 1 receptor (Homo sapiens) (UniProt P43220)
Assay: qHTS of GLP-1 Receptor Agonists: Hit Validation; as to activation: % of control where 0% means no effect
Settings: HEK293 GLP-1R, cAMP-response luciferase, 4-6 h; series mostly up to 46.1 µM; activation: at the top concentration
From the text: The overall goal of this project was to develop a novel assay for discovering small molecule ligands for class B1 G protein-coupled receptors (GPCRs). Very few agonists (or inverse agonists) with generally weak activity for this entire group of physiologically important receptors are known to date. To establish proof-of-principle that this critical bottleneck can be overcome with a suitable screening approach, our studies focused on the class B1 receptor for glucagon-like peptide-1 (GLP-1R), a potential therapeutic target for diabetes and neurodegenerative disease. The assay was developed in a "mix and measure" format using a cell-based functional readout. Toward this goal, stably transfected HEK293 cell clones were established that co-express (i) a cAMP-responsive luciferase reporter gene, and (ii) GLP-1Rs that upon ligand interaction either stimulate (agonists) or inhibit (inverse agonists) luciferase activity. In different cell lines to be used for screening, expressed GLP-1Rs are specifically optimized for high sensitivity detection of either weak agonists (hypersensitive receptor) or inverse agonists (constitutively active receptor mutant). In addition, control cell lines were developed that express either the cAMP-responsive reporter gene without recombinant GLP-1Rs (enabling initial exclusion of GLP-1R independent effects of candidate probes), or the reporter gene together with wild type GLP-1Rs (for confirmation of probe activity at this receptor), or the reporter gene in combination with the constitutively active orphan receptor GPR119 (enabling initial exclusion of GLP-1R independent inhibitory effects of candidate inverse agonists). To that end, this assay was optimized for 1536-well format and screened against the MLSMR. NIH Molecular Libraries Probe Production Network [MLPCN] NIH Chemical Genomics Center [NCGC] Grant: NS064851 PI Name: Martin Beinborn, Tufts Medical Center
In a white solid 1536-well plate, 6 uL of cells are dispensed in DMEM without phenol red, 10% Nu serum, and 1% pen-strep medium. The plates are then incubated for 12 hours at 37 deg C at 5% CO2 before 23 nL of compounds are added. After a 4-6 hr incubation at37 deg C and 5% CO2, 3 uL of detection reagent are added and after a 12 min incubation at RT, a luminescent read is obtained on the ViewLux.
Potency is read from the fitted curve at half-maximal effect.

Chain of Glucagon-like peptide 1 receptor (Homo sapiens) (P43220 whole entry, looked up): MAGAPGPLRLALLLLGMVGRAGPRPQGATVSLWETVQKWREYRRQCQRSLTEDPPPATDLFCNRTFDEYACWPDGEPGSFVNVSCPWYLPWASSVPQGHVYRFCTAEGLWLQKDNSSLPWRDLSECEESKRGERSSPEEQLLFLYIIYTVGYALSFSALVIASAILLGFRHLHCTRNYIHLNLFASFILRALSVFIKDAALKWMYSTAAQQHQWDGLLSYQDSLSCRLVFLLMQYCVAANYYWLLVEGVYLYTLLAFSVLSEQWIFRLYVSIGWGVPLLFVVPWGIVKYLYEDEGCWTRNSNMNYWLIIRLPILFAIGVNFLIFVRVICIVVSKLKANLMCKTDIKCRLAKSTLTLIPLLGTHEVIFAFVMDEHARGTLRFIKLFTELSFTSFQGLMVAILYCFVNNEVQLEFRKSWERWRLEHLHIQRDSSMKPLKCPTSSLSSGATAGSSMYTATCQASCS

In the case of CC(Cc1ccc(O)cc1)NCC(O)c1ccc(O)c(O)c1 (stereo not given), the Potency is reported as 9.2 nM (active).

In order of rising “activation” value:
1. C[C@@H]1CN([C@H](C)CO)C(=O)CCCn2cc(nn2)CO[C@H]1CN(C)C(=O)Oc1ccc2ccccc2c1  -0.911%
2. CN1CCN=C(c2ccccc2)c2cc(Cl)ccc21  -0.229%
3. N#Cc1c(/N=C/c2ccc(O)cc2O)sc2c1C1CCN2CC1  12.4%
4. O=c1[nH]cnc2nc(-c3ccc(N(CCCl)CCCl)cc3)[nH]c12  17.1%
